RPL19A TOR yeast = modulators of TOR pathway RPL19A-GFP in S. cerevisiae | AID 2025 | percent response vs DMSO, % at 10 µM | S. cerevisiae RPL19A-GFP strain, flow cytometry, 3 h; hits give low values | actives 0.3% (n = 330,000);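 active = percent response vs DMSO below 50%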;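 note: median channel GFP fluorescence of the barcoded RPL19A-GFP strain; lower means less RPL19A-GFP as with rapamycin TOR inhibition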
LAP4-GFP MLPCN = alters LAP4-GFP fluorescence in TOR pathway yeast screen; S. cerevisiae LAP4-GFP multiplex, flow cytometry GFP, 3 h; median GFP as percent of DMSO wells; GFP response vs DMSO, % at 10 µM; actives 0.34% (n = 320,000); AID 2023;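 active = GFP response vs DMSO above a set limit, about the screen mean plus 3 SD, cut at about 150% in these data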
CIT2 TOR yeast = yeast TOR pathway CIT2-GFP modulation | S. cerevisiae CIT2-GFP strain, flow cytometry, 3 h; 100 means same as DMSO wells | GFP response vs DMSO, % at 10 µM | actives 0.065% (n = 320,000) | AID 2029;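 active = GFP response relative to DMSO above a set limit, near the screen mean plus 3 SD, cut at about 150% in these data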;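 note: ratio of well median GFP fluorescence to mean of DMSO wells on the plate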
AGP1-GFP MLPCN = yeast TOR pathway AGP1-GFP modulation | AID 2066 | actives 0.02% (n = 320,000) | GFP response vs DMSO, % at 10 µM | S. cerevisiae AGP1-GFP multiplex flow cytometry, 3 h; GFP as percent of DMSO wells;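 active = GFP response relative to DMSO above a set limit, near screen average plus 3 SD, cut at about 150% in these data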;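 note: median GFP channel fluorescence of the gated AGP1 strain per well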
MEP2 TOR yeast = alters MEP2-GFP fluorescence in TOR pathway yeast screen | GFP response vs DMSO, % at 10 µM | actives 0.51% (n = 330,000) | S. cerevisiae MEP2-GFP strain, flow cytometry GFP, 3 h; 100% = DMSO control level;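 active = GFP response versus DMSO above a set limit, roughly screen mean plus 3 SD, cut at about 180% in these data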;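 note: median GFP fluorescence of the barcode-gated MEP2-GFP cells per well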
LAP4-GFP pick2 = reconfirmed LAP4-GFP TOR pathway modulator in yeast; shares compounds with LAP4-GFP MLPCN; S. cerevisiae LAP4-GFP strain, flow cytometry GFP, 3 h; GFP response vs DMSO, % at 10 µM; actives 20% (n = 590);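 active = GFP signal as percent of the solvent control above about 150%, meaning raised reporter expression, limit read from the data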
MEP2-GFP pick2 = reconfirmed MEP2-GFP TOR pathway modulator in yeast; S. cerevisiae MEP2-GFP strain, flow cytometry GFP, 3 h; actives 10% (n = 590); shares compounds with LAP4-GFP MLPCN; GFP response vs DMSO, % at 10 µM;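 active = GFP signal above 150% of the solvent control wells, that is a rise of more than half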;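 note: median channel GFP fluorescence of all gated yeast cells per well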
RPL19A-GFP pick2 = reconfirmed modulator of RPL19A-GFP TOR reporter in yeast | shares compounds with LAP4-GFP MLPCN | S. cerevisiae RPL19A-GFP strain, flow cytometry GFP, 3 h; hits give low values; 100% means same as DMSO wells | GFP response vs DMSO, % at 10 µM | actives 3% (n = 590) | AID 2623;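 active = under 65% GFP response relative to DMSO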;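 note: median GFP channel fluorescence per well over the all cells gate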
CIT2-GFP pick2 = yeast CIT2-GFP TOR reporter modulation, second cherry pick; actives 8% (n = 590); GFP response vs DMSO, % at 10 µM; shares compounds with LAP4-GFP MLPCN; S. cerevisiae CIT2-GFP strain, flow cytometry GFP, 3 h; DMSO control wells read 100%;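 active = GFP response vs DMSO above about 150%, limit read from the data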;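 note: median green fluorescence per well over all gated yeast cells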
AGP1-GFP pick2 = second confirmation of modulators of TOR reporter AGP1-GFP in yeast; shares compounds with LAP4-GFP MLPCN; S. cerevisiae AGP1-GFP strain, flow cytometry GFP, 3 h; percent response vs DMSO, % at 10 µM; AID 2643; 590 tested, under 10 active;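 active = over 150 percent of DMSO response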;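 note: median GFP channel fluorescence over all cells without mother daughter split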
s288c autofluor = yeast s288c autofluorescence artifact, counter-screen; shares compounds with LAP4-GFP MLPCN; S. cerevisiae s288c, 520 nm autofluorescence, flow cytometry, 3 h; hits give high values; zero means same as solvent-only cells; fluorescence change (kMESF span) at 33 µM; 610 tested, under 10 active;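 active = fluorescence span over the dose series, or activity score, above about 33, limit read from the data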
Yeast autofl DR = counter-screen for autofluorescence of TOR hits in yeast s288c | shares compounds with LAP4-GFP MLPCN | S. cerevisiae s288c parental, compound autofluorescence, flow cytometry, 3 h | fluorescence change (span) at 33 µM | 110 tested, under 10 active | AID 488829;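 active = fluorescence change span, or the activity score built from it, above 25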
TORC1 bypass = wildtype yeast growth loss with TORC1 bypass cells unaffected; shares compounds with LAP4-GFP MLPCN; S. cerevisiae BY4741 spot growth rating, 48-72 h; hits give low values; growth rating (0-3) at 30 µM; 120 tested, under 10 active;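 active = growth rating at most 1 for wild type yeast while the TORC1 bypass strain still grows fully, rated 3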
Large screens that a line does not name were inactive (follow-up assays come after a bar, where shown). Most compounds without a hit are left out; they make up all but 0.92% or so of the library.

COc1ccc2c(c1)c(/C=C/c1cc[n+](C)cc1)cn2C	CIT2 TOR yeast 196, MEP2 TOR yeast 214 | s288c autofluor inactive
O=C(Nc1ccc(Cl)cc1)ON=C1CCCC1	none | LAP4-GFP pick2 199 | MEP2-GFP pick2 inactive | RPL19A-GFP pick2 inactive | CIT2-GFP pick2 224 | AGP1-GFP pick2 inactive | s288c autofluor inactive
O=C(O)/C=C/C(=O)c1ccc2c(c1)CCc1ccccc1-2	LAP4-GFP MLPCN 226 | LAP4-GFP pick2 inactive | MEP2-GFP pick2 165 | RPL19A-GFP pick2 inactive | CIT2-GFP pick2 inactive | AGP1-GFP pick2 inactive | s288c autofluor inactive
O=S(=O)(/N=C(\Sc1ccccc1)c1ccccc1)c1ccc(Cl)cc1	none | LAP4-GFP pick2 inactive | MEP2-GFP pick2 inactive | RPL19A-GFP pick2 inactive | CIT2-GFP pick2 inactive | AGP1-GFP pick2 inactive
CC1(C)CC(=O)C(C#N)=C(NCCCO)C1	none
COC(=O)CCCC1=CC2=CC(=O)C(C)(OC(=O)CCc3ccccc3)C(=O)C2=CO1 (stereo not given)	LAP4-GFP MLPCN 156 | LAP4-GFP pick2 inactive | MEP2-GFP pick2 inactive | RPL19A-GFP pick2 inactive | CIT2-GFP pick2 inactive | AGP1-GFP pick2 inactive | s288c autofluor inactive
Fc1ccc(Nc2nc(-c3cccnc3)cs2)cc1	none | LAP4-GFP pick2 inactive | MEP2-GFP pick2 inactive | RPL19A-GFP pick2 inactive | CIT2-GFP pick2 inactive | AGP1-GFP pick2 inactive
N=C1S/C(=C\c2ccco2)C(=O)N1c1nccs1	LAP4-GFP MLPCN 168 | s288c autofluor inactive
Cc1ccc(CNC(=O)C2CCN(S(=O)(=O)c3ccc4c(c3)CC(C)N4C(=O)C3CCC3)CC2)o1 (stereo not given)	none
Cc1cccc(N2CCN(C(=O)c3c(Cl)cnn3C)CC2)c1C	none
CCN1CCN(c2cc(C)c3cc(NC(=O)c4cccc(OC)c4)ccc3n2)CC1	none | LAP4-GFP pick2 inactive | MEP2-GFP pick2 inactive | RPL19A-GFP pick2 inactive | CIT2-GFP pick2 inactive | AGP1-GFP pick2 inactive
Oc1ccc(COCc2ccccc2)c2cccnc12	LAP4-GFP MLPCN 160 | s288c autofluor inactive
C#CCOCCOCCOCCNc1nc(N2CCN(C(=O)CCCCCCCCCCNC(=O)[C@H](CCCCN)n3cc(C)nn3)CC2)nc(N2CCN(C(=O)CCCCCCCCCCNC(=O)[C@@H]([C@H](C)CC)n3cc(CCCCCN)nn3)CC2)n1	LAP4-GFP MLPCN 153.4 | LAP4-GFP pick2 inactive | MEP2-GFP pick2 inactive | RPL19A-GFP pick2 inactive | CIT2-GFP pick2 inactive | AGP1-GFP pick2 inactive
CC(CCc1ccccc1)NC(=O)C(Cc1ccccc1)NC(N)=O (stereo not given)	none
COc1cc(OC)c(/C=C2\C(=O)Nc3ccccc32)c(OC)c1	none
Cc1sc2ncn(CC(=O)NCC(=O)N3CCN(c4ccc(F)cc4)CC3)c(=O)c2c1C	none
O=C(O)CCC(=O)Nc1ccccc1C(=O)NCc1ccccc1	none
COc1ccc(NC(=O)/C(Cl)=C(/Cl)S(=O)Cc2ccccc2)cn1 (stereo not given)	LAP4-GFP MLPCN 288 | s288c autofluor inactive
N#C/C(=C\c1cc(Br)ccc1F)C(=O)NC1CC1	LAP4-GFP MLPCN 156 | LAP4-GFP pick2 156 | MEP2-GFP pick2 inactive | RPL19A-GFP pick2 inactive | CIT2-GFP pick2 inactive | AGP1-GFP pick2 inactive | s288c autofluor inactive

Screening data as filed in PubChem BioAssay.
